Several values for one entry are separate records, joined by “and”; a condition that tells them apart may be missing. Equal values may be shown once. Results filed as inconclusive are left out. Where a structure was tested more than once in an assay, its records may differ in their call. Activity calls are given as the source filed them. The call rests on the fitted dose curve; in most records, active means well fitted curve in the direction sought with a large enough effect; inconclusive means small, poorly fitted or top-dose-only effect, or another doubt; inactive means no such curve, though single readings can be large; an effect the other way counts as inactive or inconclusive. Where a SMILES comes first, the peptide text is derived from it. Bridges are numbered along the chain shown (N, C = ends). [ ]: non-standard residue; d: D form. The star is where a group is joined. X1 = CCC(C)C(N)C1=NC(C(=O)*)CS1; dOrn = NCCC[C@@H](N)C(=O)O
Key:
CRL-7250 = normal cell line; test: Cytotoxic Profiling of Annotated Libraries Using Quantitative High-Throughput Screening (AID 1296008); conditions: Five cell lines viability, CellTiter-Glo ATP luminescence, 48-72 h; max response: active compounds read low; further: nearly all actives have a fitted effect of over 60% in size; further: potency means the concentration at half of the fitted maximal effect; on max response: on the % scale 0 is the no-effect control and ±100 the full control effect
How it was run: (§1)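 Cells exposed to compounds for 48 or 72 hr at 37 degrees Celsius. Viability read as ATP-coupled luminescence with CellTiter-Glo after 10 min at room temperature.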

HEK293 = test: as above; conditions: Five cell lines viability, CellTiter-Glo ATP luminescence, 48-72 h; max response: active compounds read low
How it was run: as §1

HaCat [1] = test: as above; conditions: Five cell lines viability, CellTiter-Glo ATP luminescence, 48-72 h; max response: active compounds read low
How it was run: as §1

KB-3-1 = test: as above; conditions: Five cell lines viability, CellTiter-Glo ATP luminescence, 48-72 h; max response: active compounds read low
How it was run: as §1

NIH3T3 [2] = test: as above; conditions: Five cell lines viability, CellTiter-Glo ATP luminescence, 48-72 h; max response: active compounds read low
How it was run: as §1

NIH3T3 [3] = test: qHTS assay to identify novel small-molecules to repurpose for Merkel cell carcinoma treatment (AID 1296009); conditions: MCC and control cell lines, CellTiter-Glo viability, 72 h; at 44.8 µM (top of the series) unless noted; further: nearly all actives have a fitted effect of over 60% in size
How it was run: (§2)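 Dose-response viability screen; 72 hr exposure at 37 degree celsius; CellTiter-Glo added, 10 min room temperature, luminescence read; RLUs scaled between no-cell and DMSO wells.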

C33A = test: Primary qHTS to identify gynecologic anti-cancer compounds using libraries of approved drugs and bioactive compounds (AID 1345084); conditions: Gynecologic cancer cell panel viability, ATPlite luminescence, 48 h; series mostly up to 57.5 µM; further: on the % scale 0 is the no-effect control and ±100 the full control effect; nearly all actives have a fitted effect of over 55% in size
How it was run: (§3)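 In this quantitative HTS, cell killing is estimated from loss of ATP-dependent luciferase light. Cells see five compound concentrations over a 48 h exposure.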

CAOV3 = test: as above; conditions: Gynecologic cancer cell panel viability, ATPlite luminescence, 48 h; series mostly up to 57.5 µM
How it was run: as §3

CASKI = test: as above; conditions: Gynecologic cancer cell panel viability, ATPlite luminescence, 48 h; series mostly up to 57.5 µM
How it was run: as §3

Es-2 = test: as above; conditions: Gynecologic cancer cell panel viability, ATPlite luminescence, 48 h; series mostly up to 57.5 µM
How it was run: as §3

HeLa = test: as above; conditions: Gynecologic cancer cell panel viability, ATPlite luminescence, 48 h; series mostly up to 57.5 µM
How it was run: as §3

HACAT [4] = test: qHTS assay to identify novel small-molecules to repurpose for Merkel cell carcinoma treatment (AID 1296009); conditions: MCC and control cell lines, CellTiter-Glo viability, 72 h; at 44.8 µM (top of the series) unless noted; further: nearly all actives have a fitted effect of over 60% in size
How it was run: as §2

HEK293T = test: as above; conditions: MCC and control cell lines, CellTiter-Glo viability, 72 h; series mostly up to 44.8 µM
How it was run: as §2

Cc1onc(-c2ccccc2)c1C(=O)N[C@@H]1C(=O)N2[C@@H]1SC(C)(C)[C@@H]2C(=O)O
inactive: max response (CRL-7250) 4.38% | outcome (CRL-7250) | max response (HEK293) 3.77% and -1.97% | max response (HaCat [1]) -3.02% and -31.5% | outcome (KB-3-1) | outcome (NIH3T3 [2]) | outcome (NIH3T3 [3]) | Potency (C33A) | Potency (CAOV3) | Potency (CASKI) | Potency (Es-2) | Potency (HeLa)

C=C1CC[C@H]2[C@@H](/C=C(\C)C(=O)[C@@]3(OC(C)=O)C[C@H](C)[C@H](OC(C)=O)[C@@H]3[C@H]1OC(C)=O)C2(C)C
inactive: outcome (CRL-7250) | outcome (HEK293) | outcome (HaCat [1]) | outcome (KB-3-1) | outcome (NIH3T3 [2]) | outcome (HACAT [4]) inactive [at 17.4 µM] | Potency (HEK293T) | outcome (NIH3T3 [3]) inactive [at 17.4 µM] | Potency (C33A) | Potency (CAOV3) | Potency (CASKI) | Potency (Es-2) | Potency (HeLa)

O=C(C1CC1)N1CC[C@@H](Cc2n[nH]c(=O)n2-c2ccc(-c3ccc4occc4c3)cc2)C1
inactive: max response (CRL-7250) -4.78% and -21.6% | outcome (HEK293) | max response (HaCat [1]) -2.96% | outcome (HaCat [1]) | outcome (KB-3-1) | max response (NIH3T3 [2]) -10.7% | outcome (HACAT [4]) inactive [at 17.4 µM] | Potency (HEK293T) | Potency (C33A) | Potency (CAOV3) | Potency (CASKI) | Potency (Es-2) | Potency (HeLa)

CCC(C)C(N)C1=NC(C(=O)N[C@@H](CC(C)C)C(=O)N[C@H](CCC(=O)O)C(=O)N[C@H](C(=O)N[C@H]2CCCCNC(=O)[C@H](CC(N)=O)NC(=O)[C@@H](CC(=O)O)NC(=O)[C@H](Cc3cnc[nH]3)NC(=O)[C@@H](Cc3ccccc3)NC(=O)[C@H]([C@@H](C)CC)NC(=O)[C@@H](CCCN)NC2=O)[C@@H](C)CC)CS1 (stereo not given in full) (X1-L[dE]IK[dOrn]I[dF]H[dD]N; lactam 4-C)
inactive: max response (CRL-7250) 2.99% and -28% | max response (HEK293) -1.63% and -10.3% | outcome (HaCat [1]) | max response (KB-3-1) 8.49% | outcome (KB-3-1) | max response (NIH3T3 [2]) 2.78% | outcome (HACAT [4]) inactive [at 17.4 µM] | Potency (C33A) | Potency (CAOV3) | Potency (CASKI) | Potency (Es-2) | Potency (HeLa)

O=C(NC[C@H](O)CN1CCc2ccccc2C1)c1cc(NC2COC2)ncn1
inactive: max response (CRL-7250) -6.51% and -13.6% | max response (HEK293) -6.86% | max response (HaCat [1]) -0.448% | outcome (KB-3-1) | max response (NIH3T3 [2]) -2.53% | outcome (NIH3T3 [2]) | outcome (NIH3T3 [3]) | Potency (C33A) | Potency (CAOV3) | Potency (CASKI) | Potency (Es-2) | Potency (HeLa)

CC(C#N)C(C)O[C@@H]1O[C@H](CO)[C@@H](O)[C@H](O)[C@H]1O (stereo not given in full)
inactive: outcome (CRL-7250) | outcome (HEK293) | outcome (HaCat [1]) | outcome (KB-3-1) | outcome (NIH3T3 [2]) | outcome (HACAT [4]) | Potency (HEK293T) | outcome (NIH3T3 [3]) | Potency (C33A) | Potency (CAOV3) | Potency (CASKI) | Potency (Es-2) | Potency (HeLa)

C/C=C(\C)C(=O)O[C@@H](C)[C@H]1CC[C@]2(O)C3CCC4C[C@@H](OC5CC(OC)C(OC6CC(OC)C(OC7CC(OC)C(OC8OC(C)C(OC9OC(CO)C(O)C(O)C9O)C(OC)C8O)C(C)O7)C(C)O6)C(C)O5)CC[C@]4(C)C3[C@H](O)[C@@H](O)[C@]12C (stereo not given in full)
inactive: max response (CRL-7250) -8.84% | outcome (HEK293) | outcome (HaCat [1]) | outcome (KB-3-1) | outcome (NIH3T3 [2]) | outcome (HACAT [4]) inactive [at 9.27 µM] | outcome (HEK293T) inactive [at 9.27 µM] | outcome (NIH3T3 [3]) inactive [at 9.27 µM] | activity change, negative = cytotoxicity (C33A) 19.4% [at 6.55 µM] | activity change, negative = cytotoxicity (CAOV3) 3.47% [at 6.55 µM] | activity change, negative = cytotoxicity (CASKI) -2.65% [at 6.55 µM] | activity change, negative = cytotoxicity (Es-2) 10.2% [at 6.55 µM] | activity change, negative = cytotoxicity (HeLa) 3.49% [at 6.55 µM]

Cc1c(-c2ccnn2C)cc(C(=O)NCc2ccc(S(C)(=O)=O)cn2)c(=O)n1-c1cccc(C(F)(F)F)c1
inactive: max response (CRL-7250) 0.591% and -4.37% and 3.84% | outcome (CRL-7250) | max response (HEK293) -6.6% [middle of 4 runs] | max response (KB-3-1) 2.1% and 7.91% | outcome (KB-3-1) | max response (NIH3T3 [2]) 0.936% and -17.4% and -7.73% | Potency (C33A) | Potency (CAOV3) | Potency (CASKI) | Potency (Es-2) | Potency (HeLa)

CN(C)c1cccc(-c2c3c(=O)n(-c4ccccc4Cl)[nH]c3cc(=O)n2C)c1
active: Potency (HEK293) 5.88 µM | Potency (HaCat [1]) 14.8 µM
inactive: max response (CRL-7250) 3.76% | outcome (HEK293) | outcome (HaCat [1]) | max response (KB-3-1) 5.47% | max response (NIH3T3 [2]) -12.2% | outcome (NIH3T3 [2]) | outcome (HACAT [4]) | Potency (HEK293T) | outcome (NIH3T3 [3]) | Potency (C33A) | Potency (CAOV3) | Potency (CASKI) | Potency (Es-2) | Potency (HeLa)

N[C@H]1C[C@H]1c1ccc(-c2cccc(O)c2)cc1
inactive: max response (CRL-7250) 0.175% and -10.6% | max response (HEK293) -29.8% and -17.5% | max response (HaCat [1]) -1.19% | outcome (HaCat [1]) | outcome (KB-3-1) | max response (NIH3T3 [2]) -6.35% | outcome (NIH3T3 [2]) | outcome (HACAT [4]) | outcome (NIH3T3 [3]) | Potency (C33A) | Potency (CAOV3) | Potency (CASKI) | Potency (Es-2) | Potency (HeLa)

CC(C)(O)c1ccc2c(c1)C(O)CC1C(C)(C(=O)O)CCCC21C (stereo not given)
inactive: max response (CRL-7250) -4.52% | outcome (HEK293) | outcome (HaCat [1]) | max response (KB-3-1) 3.03% | outcome (NIH3T3 [2]) | outcome (HACAT [4]) | Potency (HEK293T) | outcome (NIH3T3 [3]) | Potency (C33A) | Potency (CAOV3) | Potency (CASKI) | Potency (Es-2) | Potency (HeLa)

O=C(/C=C/c1c(C(=O)O)[nH]c2cc(Cl)cc(Cl)c12)Nc1ccccc1
inactive: max response (CRL-7250) -11.7% | outcome (HEK293) | outcome (HaCat [1]) | outcome (KB-3-1) | outcome (NIH3T3 [2]) | outcome (HACAT [4]) | Potency (HEK293T) | outcome (NIH3T3 [3]) | Potency (C33A) | Potency (CAOV3) | Potency (CASKI) | Potency (Es-2) | Potency (HeLa)

From PubChem BioAssay (NCATS)
